Inconclusive results are not listed. The source made the active and inactive calls. Calls follow the shape of the dose curve; as a rule, active = well fitted curve in the direction sought with a large enough effect; inconclusive = small, poorly fitted or top-dose-only effect, or another doubt; inactive = no such curve, though single readings can be large; an effect the other way counts as inactive or inconclusive.
How the values were obtained:
[1] = qHTS of pediatric cancer cell lines to identify multiple opportunities for drug repurposing: Primary screen for NB-EBc1 cells (AID 1347095); also: potency is read from the fitted curve at half-maximal effect
Summary of the method: (§1)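 Luminescence from CellTiter-Glo served as readout of metabolically active cells after 48 h compound exposure. Titrations: MIPE 11-point, from 0.78 nM; NPC 8-point, from 0.59 nM (final). Concentration-response curves came straight from the primary screen.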

[2] = qHTS of pediatric cancer cell lines to identify multiple opportunities for drug repurposing: Primary screen for U-2 OS cells (AID 1347096); also: nearly all actives have a fitted effect of over 50% in size
Summary of the method: (§2)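 Cells (500-1,000/well) in growth media were settled 5 h at 37 degrees C, then given compounds for 48 h. Viability was read as CellTiter-Glo luminescence. Primary runs used MIPE at 11 points (0.78 nM-46 µM) and NPC at 8 points (0.59 nM-46 µM); follow-ups used 11 points.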

[3] = qHTS of pediatric cancer cell lines to identify multiple opportunities for drug repurposing: Primary screen for Saos-2 cells (AID 1347097); also: nearly all actives have a fitted effect of over 40% in size; also: potency is read from the fitted curve at half-maximal effect
Summary of the method: as §1

[4] = qHTS of pediatric cancer cell lines to identify multiple opportunities for drug repurposing: Primary screen for SK-N-SH cells (AID 1347098); also: nearly all actives have a fitted effect of over 65% in size; also: potency is read from the fitted curve at half-maximal effect
Summary of the method: (§3)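 Cells (500-1,000/well) rested 5 h, then received compounds for 48 h; metabolically active cells were measured by CellTiter-Glo luminescence. Final concentrations spanned up to 46 µM (MIPE, 11-point) or 0.59 nM-46 µM (NPC, 8-point) in primary screens, 11-point in follow-ups.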

[5] = qHTS of pediatric cancer cell lines to identify multiple opportunities for drug repurposing: Primary screen for LAN-5 cells (AID 1347100)
Summary of the method: as §2

[6] = qHTS of pediatric cancer cell lines to identify multiple opportunities for drug repurposing: Primary screen for BT-12 cells (AID 1347101); also: nearly all actives have a fitted effect of over 25% in size; also: potency is read from the fitted curve at half-maximal effect
Summary of the method: as §3

[7] = qHTS of pediatric cancer cell lines to identify multiple opportunities for drug repurposing: Primary screen for Rh18 cells (AID 1347102); also: nearly all actives have a fitted effect of over 65% in size
Summary of the method: as §2

[8] = qHTS of pediatric cancer cell lines to identify multiple opportunities for drug repurposing: Primary screen for RD cells (AID 1347104); also: nearly all actives have a fitted effect of over 55% in size
Summary of the method: as §1

[9] = qHTS of pediatric cancer cell lines to identify multiple opportunities for drug repurposing: Primary screen for MG 63 (6-TG R) cells (AID 1347105); also: nearly all actives have a fitted effect of over 50% in size
Summary of the method: as §1

[10] = qHTS of pediatric cancer cell lines to identify multiple opportunities for drug repurposing: Primary screen for control Hh wild type fibroblast cells (AID 1347106);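 also: series mostly up to about 46 µM; a drop in luminescence marks cytotoxicity and a rise apparent proliferation; nearly all actives have a fitted effect of over 55% in size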
Summary of the method: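 Viability after 48 h compound treatment at 37C, 500-1,000 cells/well, read as ATP luminescence with CellTiter-Glo. Primary screens used 11-point (MIPE, 0.78 nM-46 µM) or 8-point (NPC, 0.59 nM-46 µM) final concentrations; follow-up screens used 11-point dilutions.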

[11] = qHTS of pediatric cancer cell lines to identify multiple opportunities for drug repurposing: Primary screen for Rh30 cells (AID 1347107); also: series mostly up to about 46 µM; nearly all actives have a fitted effect of over 75% in size
Summary of the method: as §2

[12] = qHTS of pediatric cancer cell lines to identify multiple opportunities for drug repurposing: Primary screen for Rh41 cells (AID 1347108);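 also: series mostly up to about 46 µM; luminescence drop marks cytotoxic hits; nearly all actives have a fitted effect of over 70% in size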
Summary of the method: as §1

[13] = qHTS of pediatric cancer cell lines to identify multiple opportunities for drug repurposing: Primary screen for NB1643 cells (AID 1347099); also: nearly all actives have a fitted effect of over 50% in size
Summary of the method: as §1

[14] = qHTS of pediatric cancer cell lines to identify multiple opportunities for drug repurposing: Primary screen for OHS-50 cells (AID 1347103); also: nearly all actives have a fitted effect of over 40% in size
Summary of the method: as §3

[15] = qHTS of pediatric cancer cell lines to identify multiple opportunities for drug repurposing: Confirmatory screen for NB1643 cells (AID 1347109); also: nearly all actives have a fitted effect of over 45% in size
Summary of the method: as §2

[16] = qHTS of pediatric cancer cell lines to identify multiple opportunities for drug repurposing: Confirmatory screen for A673 cells (AID 1347110);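 also: cells exposed to compound for 48 h before the viability read; nearly all actives have a fitted effect of over 65% in size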
Summary of the method: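 A673 cells seeded at 500-1,000 cells/well, rested 5 h, then dosed; primary MIPE 11-point (0.78 nM to 46 µM), NPC (0.59 nM to 46 µM); confirmatory 11-point. CellTiter-Glo luminescence after 48 h.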

[17] = qHTS of pediatric cancer cell lines to identify multiple opportunities for drug repurposing: Confirmatory screen for LAN-5 cells (AID 1347113); also: nearly all actives have a fitted effect of over 65% in size
Summary of the method: as §2

[18] = qHTS of pediatric cancer cell lines to identify multiple opportunities for drug repurposing: Confirmatory screen for DAOY cells (AID 1347114); also: nearly all actives have a fitted effect of over 65% in size; also: potency is read from the fitted curve at half-maximal effect
Summary of the method: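 Viability measured as metabolically active cells via CellTiter-Glo luminescence following 48 hours of compound exposure, 11-point dilutions in confirmatory testing. 500-1,000 cells/well plated 5 hours before dosing; controls were DMSO and 2.3 µM bortezomib.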

[19] = qHTS of pediatric cancer cell lines to identify multiple opportunities for drug repurposing: Confirmatory screen for BT-12 cells (AID 1347112); also: nearly all actives have a fitted effect of over 55% in size
Summary of the method: as §2

Measured: Potency

O=C(Oc1ccccc1)c1cccc(C(=O)Oc2ccccc2)c1
not listed: [13] | [14] | [15] | [16] | [17] | [18] | [19]
inactive: all other assays above

N=C(N)c1ccc(OCCCOc2ccc(C(=N)N)cc2)cc1
active: [6] 2.19 µM | [18] 18.5 µM
not listed: [4] | [19]
inactive: all other assays above

CCC[C@H](N[C@@H](C)C(=O)N1[C@H](C(=O)O)C[C@@H]2CCCC[C@@H]21)C(=O)OCC
not listed: [4] | [13] | [14] | [15] | [16] | [17] | [18] | [19]
inactive: all other assays above

CCOCCn1c(C2CCN(CCc3ccc(C(C)(C)C(=O)O)cc3)CC2)nc2ccccc21
not listed: [4] | [11] | [13] | [15] | [16] | [17] | [18] | [19]
inactive: all other assays above

COc1cc(/C=C/C(N)=O)cc(OC)c1OC
not listed: [13] | [15] | [19]
inactive: all other assays above

COc1cc(C(=O)OC(COCCC(C)C)CN2CCOCC2)cc(OC)c1OC (stereo unspecified)
not listed: [4] | [13] | [15] | [16] | [17] | [18] | [19]
inactive: all other assays above

CO[C@@H]1[C@@H](O[C@@H]2O[C@H](C)[C@@H](O[C@H]3C[C@@](C)(O)[C@@H](O)[C@H](C)O3)[C@H](N(C)C)[C@H]2O)[C@@H](CC=O)C[C@@H](C)[C@@H](O[C@@H]2CC[C@H](N(C)C)[C@@H](C)O2)/C=C/C=C/C[C@@H](C)OC(=O)C[C@H]1OC(C)=O
inactive: [1] | [2] | [3] | [13] | [5] | [7] | [8] | [10] | [11] | [12]

COC(=O)c1cc(Cl)ccc1NS(=O)(=O)C(F)(F)F
not listed: [4] | [13] | [14] | [15] | [16] | [17] | [18] | [19]
inactive: all other assays above

C[C@H](N)C(=O)N[C@@H](C)C(=O)NC1[C@H]2CN(c3nc4c(cc3F)c(=O)c(C(=O)O)cn4-c3ccc(F)cc3F)C[C@@H]12 (stereo partly specified)
inactive: [1] | [2] | [3] | [7] | [14] | [8] | [10] | [11] | [12]

C[C@H]1C[C@@H]2[C@H]([C@@H](O)C[C@@]3(C)[C@H]2CC[C@]3(O)C(=O)CO)[C@@]2(C)C=CC(=O)C=C12
not listed: [9] | [13] | [15] | [17]
inactive: all other assays above

NS(=O)(=O)c1ccc(N2CCCCS2(=O)=O)cc1
not listed: [11] | [13] | [15] | [16] | [17] | [18] | [19]
inactive: all other assays above

N[C@@H](Cc1cc(I)c(O)c(I)c1)C(=O)O
not listed: [3] | [12] | [15] | [16] | [17] | [18] | [19]
inactive: all other assays above

CC1(C)O[C@@H]2C[C@H]3[C@@H]4CCC5=CC(=O)C=C[C@]5(C)[C@@]4(F)[C@@H](O)C[C@]3(C)[C@]2(C(=O)CO)O1
not listed: [13] | [15] | [16] | [17] | [18] | [19]
inactive: all other assays above

Nc1ccc([N+](=O)[O-])c(C(F)(F)F)c1
not listed: [4] | [7] | [11] | [15] | [16] | [17] | [18] | [19]
inactive: all other assays above

O=C(CCC1CCN(Cc2ccccc2)CC1)c1ccc2c(c1)NCCCC2
active: [4] 30.7 µM
inactive: [1] | [2] | [3] | [5] | [7] | [10] | [11] | [12]

C1N2CN3CN1CN(C2)C3
not listed: [4] | [9] | [15] | [16] | [17] | [18] | [19]
inactive: all other assays above

CCCCN(CCN(CCCC)C(=O)N1CCOCC1)C(=O)N1CCOCC1
inactive: [1] | [2] | [5] | [7] | [8] | [9] | [10] | [11]
active: [3] 23.7 µM

Cc1[nH]cnc1-c1ccc(Cl)cc1
not listed: [4] | [9] | [14] | [15] | [16] | [17] | [18] | [19]
inactive: all other assays above

CC(=O)Nc1ccn(C2COC(COC(=O)c3ccccc3)O2)c(=O)n1 (stereo unspecified)
active: [1] 2.37 µM
inactive: [2] | [3] | [7] | [8] | [10] | [11] | [12]

— PubChem BioAssay (NCATS)
